Experimental data as given in PubChem BioAssay (Tox21).
Unmarked numbers belong to inactive results. Calls follow the shape of the dose curve; as a rule, active = well fitted activation curve with a large enough effect in the repeat runs; inconclusive = weak or mixed curves; inactive = flat fitted curve, though single readings scatter.

assay: A CellTox Green Cytotoxicity Assay to monitor cytotoxicity in HEK293 cells - 0 hour (AID 1224869); details: CellTox Green fluorescence; series mostly up to 76.8 µM; cytotoxicity: at the top concentration; also: nearly all actives have a fitted effect of over 50% in size
How it was run: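 HEK293 cells, 600/well, were preincubated 5 hours and then exposed to compounds at 37 C for up to 40 hours. A cell-impermeant cyanine dye staining dead-cell DNA was read by fluorescence at 0, 8, 16, 24, 32 and 40 h time points.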
% is scaled to controls: 0 for no effect and ±100 for the full control effect.

Compound	cytotoxicity
CC(C)(C)c1nnc(NS(=O)(=O)c2ccccc2)s1	-0.316% [at 35.3 µM]
c1ccc(CC2=NCCN2)cc1	-3% [at 35.3 µM]
CCCCCCCCCCCCN(CCCCCCCCCCCC)CCCCCCCCCCCC	-0.175%
COC(C)(C)CCCC(C)CC=O (stereo not given)	-1.02%
C=CCS(=O)(=O)O	0.25%
COCCCOCCCOC	-0.0987%
NS(=O)(=O)c1ccc(C(=O)O)cc1	-0.033% [at 35.3 µM]
COc1c(N2C[C@@H]3CCCN[C@@H]3C2)c(F)cc2c(=O)c(C(=O)O)cn(C3CC3)c12	-2.38% [at 35.3 µM]
COC(=O)c1ccc(C)cc1C1=NC(C)(C(C)C)C(=O)N1 (stereo not given)	14%
CS(=O)(=O)O	-3.75%
CC(=O)c1ccccc1O	1.37%
Cc1ccc(C#N)cc1	-1.51%
O=C(O)c1ccccc1OP(=O)(O)O	1.41% [at 35.3 µM]
O=c1[nH]c(=O)n([C@H]2C[C@H](O)[C@@H](CO)O2)cc1I	8.93% [at 35.3 µM]
CC(C)NC(=O)NC(C)C	-3.84%
CCOC(=O)[C@H](CCc1ccccc1)N[C@@H](C)C(=O)N1[C@H](C(=O)O)C[C@@H]2CCC[C@@H]21	-0.414% [at 35.3 µM]
COc1cc(C(=O)N2CCCCCCC2)cc(OC)c1OC	4.31% [at 35.3 µM]
O=C(O)CCCc1ccccc1	-9.16% [at 35.3 µM]

Compound	cytotoxicity
CO/N=C(/C(=O)N[C@@H]1C(=O)N2C(C(=O)OCOC(=O)C(C)(C)C)=C(C)CS[C@H]12)c1csc(N)n1	0.923% [at 35.3 µM]
Cc1cc2c(cc1S(N)(=O)=O)S(=O)(=O)CCC2	-3.84% [at 35.3 µM]
Cc1cc(O)cc2c1O[C@](C)(CCC[C@H](C)CCC[C@H](C)CCCC(C)C)CC2	-8.71% [at 35.3 µM]
CCOC(=O)c1c(C)n(C)c2ccc(O)cc12	-0.103% [at 35.3 µM]
O=C(CCCN1CCN(c2ccccn2)CC1)c1ccc(F)cc1	1.29% [at 35.3 µM]
CCS(=O)(=O)c1ccc(OC)c(C(=O)OC)c1	-0.27% [at 35.3 µM]
CC1=CC(C)C(C=O)CC1 (stereo not given)	-2.78%
CCOC(=O)C(=O)OCC	1.2%
Cn1c(N)c(N=O)c(=O)n(C)c1=O	-0.8%
Cc1sccc1Br	-1.54% [at 35.3 µM]
CCCCCSCCCCC	-5.05%
CC(=O)OCC(=O)[C@@]1(O)CCC2C3CCC4=CC(=O)CC[C@]4(C)C3[C@@H](O)C[C@@]21C (stereo not given in full)	-4.11% [at 35.3 µM]
O=Cc1cccc([N+](=O)[O-])c1	-4.95%
CN(C(=O)c1c(O)c2ccccc2n(C)c1=O)c1ccccc1	-1.31% [at 35.3 µM]
CC(C)CCCC(C)N (stereo not given)	3.98% [at 35.3 µM]
CCCCOCCOCCOCCCC	0.0648%
NS(=O)(=O)c1cc(C(=O)O)cc(N2CCCC2)c1Oc1ccccc1	0.377% [at 35.3 µM]
